Assay outcomes: PubChem BioAssay, National Center for Advancing Translational Sciences (NCATS)
A selection: hits, their analogues and other compounds. The true share with any hit is near 7.3%.
Rab9 promoter act = Rab9 promoter activation; 320,000 tested, 2.8% active; Potency, µM (titrated, usually from 9.22 µM), inactives show at the highest dose activation, negative = inhibition, most hits filed as activators; Huh7 Rab9 promoter-luciferase reporter, luminescence, 24 h; note: % of control where 0% means no effect; nearly all actives have a fitted effect of over 60% in size
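Promoter activation is measured as luciferase luminescence in Huh7 cells stably transfected with a Rab9 promoter–luciferase construct, following 24 h compound exposure at 37 °C and 10 min reagent incubation at ambient temperature.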
NPC1 prom act = activators of NPC1 promoter; Huh7 NPC1 promoter luciferase reporter, 24 h; Potency, µM (top dose mostly 9.22 µM), for inactives: top-dose activation, most hits filed as activators; 320,000 tested, 2.4% active; AID 485313; note: % of control where 0% means no effect; nearly all actives have a fitted effect of over 60% in size
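Compounds in DMSO were transferred onto Huh7 NPC1-luciferase reporter cells pre-incubated 2 h; after 24 h at 37 °C, Amplite reagent was dispensed and luminescence recorded 10 min later.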
uPA generation = blocks generation of uPA at the cell surface; cell surface uPA generation assay, qHTS; 330,000 tested, 0.31% active; Potency, µM (titrated, usually from 38.3 µM), without a hit: at the highest dose activity change, negative = inhibition, usual class: inhibitors; AID 540303; active = well fitted inhibition curve with a large enough effect; inconclusive = small, poorly fitted or top-dose-only effect; inactive = no such curve, though single readings can be large or run the other way; tested in mouse RAW 264.7 cells; note: % is set by controls: 0 for no effect and ±100 for the full control effect; nearly all actives have a fitted effect of over 55% in size
ELG1 genotoxic = genotoxicity induction in ELG1-luciferase HEK293T cells; HEK293T ELG1-luciferase reporter, luminescence, 16 h; Potency, µM (series often up to 46 µM), inactives show at the highest dose activity change, positive = activation, hits mostly activators; 330,000 tested, 1.3% active; AID 504466; note: % of control where 0% means no effect; nearly all actives have a fitted effect of over 60% in size
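DMSO vehicle served as control against compound-treated ELG1-luciferase HEK293T cells; exposure lasted 16 hr at 37 °C and 5% CO2, followed by ONE-Glo luminescence detection after 30 min.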
SMN2 splice enh = SMN2 splice variant enhancement. 210,000 tested, 2.8% active. HEK293 SMN2-luciferase splicing reporter, luminescence, 30-36 h. Potency, µM (titrated, usually from 46.1 µM), inactives show top-dose activity change, positive = activation, hits mostly activators; note: % of control where 0% means no effect; nearly all actives have a fitted effect of over 55% in size
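HEK293 cells carry an SMN2 […]–luciferase reporter in which exon 7 inclusion puts luciferase in frame. Cells were plated 10-12 h before compound addition, then incubated 30-36 h at 37C. ONE-Glo luminescence was read; sodium butyrate at 4.5 mM final served as control.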
FLuc counter = inhibits or activates purified firefly luciferase, miR-21 counter-screen; purified FLuc, Km substrates, luminescence inhibition; Potency, µM (series often up to 57.5 µM), for the others: at the top dose activity change, negative = inhibition, most hits filed as inhibitors; 360,000 tested, 6.9% active;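 note: plate controls were vehicle for no effect and reference inhibitor for full effect; nearly all actives have a fitted effect of over 55% in size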
Target sequence (P08659 whole entry, looked up): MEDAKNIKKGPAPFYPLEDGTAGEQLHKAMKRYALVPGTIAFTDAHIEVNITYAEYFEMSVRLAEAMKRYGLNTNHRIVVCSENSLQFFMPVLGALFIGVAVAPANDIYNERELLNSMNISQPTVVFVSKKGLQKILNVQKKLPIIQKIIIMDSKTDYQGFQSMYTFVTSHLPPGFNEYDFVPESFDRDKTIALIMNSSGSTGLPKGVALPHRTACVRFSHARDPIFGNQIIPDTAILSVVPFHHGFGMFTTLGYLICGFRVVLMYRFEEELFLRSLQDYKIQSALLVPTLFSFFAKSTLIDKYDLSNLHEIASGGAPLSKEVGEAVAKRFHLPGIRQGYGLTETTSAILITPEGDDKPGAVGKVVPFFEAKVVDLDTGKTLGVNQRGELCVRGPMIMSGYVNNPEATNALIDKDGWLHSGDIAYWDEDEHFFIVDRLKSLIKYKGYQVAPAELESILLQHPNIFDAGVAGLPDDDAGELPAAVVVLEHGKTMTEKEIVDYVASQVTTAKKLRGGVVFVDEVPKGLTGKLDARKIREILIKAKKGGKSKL
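Purified P. pyralis luciferase, 10 nM final, with Km-level 10 uM D-luciferin and 10 uM ATP in 50 mM Tris acetate pH 7.5, 10 mM Mg acetate, 0.01% Tween-20, 0.05% BSA; 6-point qHTS titration about 60 µM downward; luminescence read.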
* = called active by the depositor; [ ] = remark or other dose. Unless noted, calls come from the whole dose curve; as a rule, active = well fitted curve in the direction sought with a large enough effect; inconclusive = small, poorly fitted or top-dose-only effect, or another doubt; inactive = no such curve, though single readings can be large; an effect the other way counts as inactive or inconclusive. Potency is the fitted concentration of half-maximal effect.

What do the screens show for `Cn1cc(CNC(=O)c2ccc3nc(Cc4ccccc4F)oc3c2)cn1`?
Rab9 promoter act: inconclusive; NPC1 prom act: 2.82µM*; uPA generation: -13.1%; ELG1 genotoxic: inconclusive; FLuc counter: 23.9µM*

What do the screens show for `Cc1ccc(C)c(N2CCN(C(=O)C3CCC(CNS(=O)(=O)c4ccc(Br)s4)CC3)CC2)c1` (stereo not given)?
SMN2 splice enh: -19.6%; FLuc counter: -0.5%

How did Cc1ccc(C(=O)OCC(=O)N2CCC(C)CC2)cc1S(=O)(=O)N1CCCCC1 do in these assays?
Rab9 promoter act: 3.3%; NPC1 prom act: 0.1%; uPA generation: -7.2%; ELG1 genotoxic: 2.7%; FLuc counter: 16.9µM*

Results for COc1ccccc1NC(=O)C1CCCN(c2nnc(C)c3c(C)n(-c4ccccc4)nc23)C1 (stereo not given) ?
FLuc counter: -18.5%

How did CC(=O)Oc1ccc(-c2nc3cc(Cl)ccc3c(=O)o2)cc1 do in these assays?
Rab9 promoter act: 6.3%; NPC1 prom act: -4.1%; uPA generation: -4.2%; ELG1 genotoxic: -3.3%; FLuc counter: -11.5%

What do the screens show for `CCOc1cc(/C=N/O)ccc1OCc1ccc([N+](=O)[O-])cc1`?
Rab9 promoter act: -1.5%; NPC1 prom act: -0.2%; uPA generation: -0.2%; ELG1 genotoxic: 5.7%; SMN2 splice enh: -26.9%; FLuc counter: inconclusive

Results for COc1ccc(/C=C/C(=O)c2cc3c(cc2N)OCO3)cc1 ?
Rab9 promoter act: inconclusive; NPC1 prom act: inconclusive; uPA generation: -7.7%; ELG1 genotoxic: inconclusive; SMN2 splice enh: inconclusive; FLuc counter: 2.13µM*

Results for COc1cc(N=c2ssnc2Cl)cc(OC)c1 ?
Rab9 promoter act: -2.2%; NPC1 prom act: -0.3%; uPA generation: -2.0%; ELG1 genotoxic: -4.8%; SMN2 splice enh: -22.2%; FLuc counter: inconclusive

Results for CCCCN1C(=O)/C(=C2/Sc3ccccc3N2C)S/C1=N\c1ncn[nH]1 ?
Rab9 promoter act: -4.1%; NPC1 prom act: 0.5%; uPA generation: 19.9%; ELG1 genotoxic: 7.9%; FLuc counter: -18.2%

Results for CCCc1ccc(-c2ccc(C(=O)Oc3ccc(OCC)cc3)cc2)nc1 ?
SMN2 splice enh: 4.2%; FLuc counter: -18.6%

What do the screens show for `COc1cccc(C(=O)Nc2cccc(-c3nnc(-c4ccccc4)o3)c2)c1`?
uPA generation: -17.9%

How did CC(C)c1cc2cc3ccc(=O)oc3cc2o1 do in these assays?
Rab9 promoter act: inconclusive; NPC1 prom act: inconclusive; uPA generation: -1.2%; ELG1 genotoxic: inconclusive; FLuc counter: 12µM*

What do the screens show for `COCc1cc(C)nc2sc(C(=O)Nc3ccccc3C)c(N)c12`?
Rab9 promoter act: 1.0%; NPC1 prom act: 0.7%; uPA generation: -6.4%; ELG1 genotoxic: -2.3%; FLuc counter: inconclusive

What do the screens show for `Cc1ccc(O)c(-c2cc(-c3cccc(Br)c3)n[nH]2)c1`?
Rab9 promoter act: 4.47µM*; NPC1 prom act: inconclusive; uPA generation: -2.8%; ELG1 genotoxic: 23.1µM*; FLuc counter: 12µM*

Results for Cn1ncc(Br)c1C(=O)Nc1ccc(Br)cn1 ?
Rab9 promoter act: -2.1%; NPC1 prom act: 18.3%; uPA generation: 0.0%; ELG1 genotoxic: -2.4%; SMN2 splice enh: 22.7%; FLuc counter: 4.3%

How did COc1ccc(/C=C2\Cc3ccccc3C2=O)cc1OC do in these assays?
Rab9 promoter act: -1.6%; NPC1 prom act: 12.3%; uPA generation: inconclusive; ELG1 genotoxic: 16.4µM*; FLuc counter: 3.38µM*

Results for C(=N\Nc1nc2ccccc2[nH]1)/c1cccc2cccnc12 ?
Rab9 promoter act: -15.1%; NPC1 prom act: 25.7%; uPA generation: inconclusive; ELG1 genotoxic: inconclusive; FLuc counter: 0.426µM*

What do the screens show for `COc1ccc(C(=O)Nc2ccccc2C(=O)NC(Cc2ccc(O)cc2)C(=O)NNC(=O)c2ccncc2)cc1` (stereo not given)?
Rab9 promoter act: 12.8%; NPC1 prom act: -1.3%; uPA generation: -3.0%; ELG1 genotoxic: 2.0%; SMN2 splice enh: 29.3%; FLuc counter: 12µM*

Results for Cc1ccc(-n2nc(C(=O)N3CCN(c4ccc(F)cc4)CC3)c(=O)n(C)c2=O)cc1 ?
FLuc counter: 4.6%

Results for CCOC(=O)c1cc(-c2ccc(C)cc2)n(CCC(=O)Nc2ccc(OC)c(OC)c2)c1C ?
SMN2 splice enh: -14.0%; FLuc counter: -18.8%

Results for COc1ccc(C(=O)c2ccc(OC)cc2O)c(O)c1 ?
Rab9 promoter act: inconclusive; NPC1 prom act: inconclusive; uPA generation: -1.0%; ELG1 genotoxic: inconclusive; FLuc counter: inconclusive

Results for CN(C)c1ccc(CNc2ccccn2)cc1 ?
Rab9 promoter act: inconclusive; NPC1 prom act: inconclusive; uPA generation: 0.3%; ELG1 genotoxic: inconclusive; FLuc counter: 13.5µM*

How did O=[N+]([O-])c1ccc(O)c(/C=N/Nc2ccc(Cl)nn2)c1 do in these assays?
Rab9 promoter act: -4.5%[1.84 µM]; NPC1 prom act: 3.16µM*; uPA generation: -10.1%; ELG1 genotoxic: 6.6%; SMN2 splice enh: -66.5%; FLuc counter: inconclusive

How did CCc1ccc(N2CCn3c2nc2c3c(=O)n(Cc3ccc(F)cc3)c(=O)n2C)cc1 do in these assays?
FLuc counter: 9.53µM*

How did CCOC(=O)C1CCCN(C2=NC(=O)/C(=C/c3ccc(OC)cc3)S2)C1 (stereo not given) do in these assays?
Rab9 promoter act: 1.6%; NPC1 prom act: -1.2%; uPA generation: -12.4%; ELG1 genotoxic: -0.4%; FLuc counter: -10.8%

How did Cc1ccc(NC(=S)NC(=O)C2CCC2)cc1C do in these assays?
Rab9 promoter act: 3.98µM*; NPC1 prom act: 1.41µM*; uPA generation: 0.4%; ELG1 genotoxic: inconclusive; FLuc counter: 9.53µM*

Results for CCCn1nc(NC(=O)c2cccs2)c2cc3cc(OC)ccc3nc21 ?
Rab9 promoter act: 5.8%; NPC1 prom act: 5.2%; uPA generation: 3.4%; ELG1 genotoxic: 18.9%; SMN2 splice enh: 22.1%; FLuc counter: 10.7µM*

Results for Cc1ccc(CNC(=O)c2ccc(CN3CC(=O)N4CCCCC4C3=O)cc2)cc1 (stereo not given) ?
FLuc counter: 4.1%

How did COc1ccc(NC(=O)c2coc3ccccc23)cc1OC do in these assays?
Rab9 promoter act: inconclusive; NPC1 prom act: inconclusive; uPA generation: -0.1%; ELG1 genotoxic: inconclusive; SMN2 splice enh: 20.2%; FLuc counter: 13.5µM*

How did O=C(CNC(=O)c1cccs1)N/N=C/c1c(F)cccc1Cl do in these assays?
Rab9 promoter act: 16.3%; NPC1 prom act: 13.2%; uPA generation: -19.8%; ELG1 genotoxic: inconclusive; FLuc counter: 21.3µM*

Results for CS(=O)(=O)c1cnc(-c2ccccc2)nc1Sc1ccc(F)cc1 ?
Rab9 promoter act: 2.4%; NPC1 prom act: -5.1%; uPA generation: -7.4%; ELG1 genotoxic: inconclusive; FLuc counter: -17.6%
